Measured values: PubChem BioAssay (NCI)
The panel holds about 83,000 compounds, 20% with a hit somewhere; the sample as a whole holds those more often.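 96-well plates, one dose, 48 hours. Percent growth reported; active if below 10.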 A number with no mark means an inactive call. Activity calls are given as the source filed them.

Legend:
Assay in all cases: NCI-60 one-dose screen, 48 h (100 = growth as untreated, 0 = no growth, -100 = all killed)
Conditions in all cases: 10 µM unless noted
[1] = tested on: NCI-H23 lung
[2] = tested on: NCI-H226 lung
[3] = tested on: NCI-H322M lung
[4] = tested on: HOP-62 NSCLC
[5] = tested on: NCI-H460 lung
[6] = tested on: HOP-92 NSCLC
[7] = tested on: NCI-H522 lung
[8] = tested on: A549/ATCC NSCLC
[9] = tested on: 786-0 renal
[10] = tested on: COLO 205 colon
[11] = tested on: DU-145 prostate
[12] = tested on: K-562 leukemia
[13] = tested on: MALME-3M melanoma
[14] = tested on: MDA-MB-231 breast
[15] = tested on: RXF 393 renal
[16] = tested on: SF-268 CNS
[17] = tested on: SF-295 CNS
[18] = tested on: SF-539 CNS
[19] = tested on: M14 melanoma

| SMILES | growth [1] | growth [2] | growth [3] | growth [4] | growth [5] | growth [6] | growth [7] | growth [8] | growth [9] | growth [10] | growth [11] | growth [12] | growth [13] | growth [14] | growth [15] | growth [16] | growth [17] | growth [18] | growth [19] |
| --- | --- | --- | --- | --- | --- | --- | --- | --- | --- | --- | --- | --- | --- | --- | --- | --- | --- | --- | --- |
| Nc1cc2c(cc1N)-c1cc(N)c(N)cc1C2 | 95% | 98% | 102% | 95.5% | 105% | 86.7% | 88.3% | 97.9% | 100% | 116% | 118% | 107% | 102% | 83.8% | 107% | 91.4% | 113% | 103% | 101% |
| CC/C=C\C[C@H]1C/C=C2/C(=O)C(Cl)=C[C@@H]2C/C=C\CCCC(=O)O1 | -34.1% (active) | -11% (active) | 0.0936% (active) | -14.8% (active) | -43% (active) | -56.8% (active) | -60.6% (active) | -9.19% (active) | -80.7% (active) | -59.9% (active) | -91% (active) | -11.6% (active) | -42.6% (active) | -13% (active) | -90.1% (active) | -55.4% (active) | -63% (active) | -72.6% (active) | -47.1% (active) |
| O=S(=O)(NCCCNc1cc(-c2cn(-c3ccccc3)nc2-c2cccc(O)c2)ccn1)c1ccc(C(F)(F)F)cc1 | 43.9% | 49.6% | 49.8% | 50.9% | 22.2% | 29% | 69.7% | 35.1% | -8.06% (active) | -57.3% (active) | 60.8% | 3.42% (active) | 22.7% | 4.73% (active) | 24.7% | 44.1% | -3.81% (active) | 36.7% | 23.5% |
| Cc1cc2c(C(C)C)c(O)c(O)c(C=NCCCCC(=O)O)c2c(O)c1-c1c(C)cc2c(C(C)C)c(O)c(O)c(C=NCCCCC(=O)O)c2c1O | 33.8% | 85.2% | 46% | 50% | 23.8% | 22.6% | 23.4% | 49.1% | 49.1% | 41.1% | 63.8% | 26.4% | 78.8% | 40% | 57% | 44.2% | 27.3% | 42.2% | 66.9% |
| Cc1c(C(=O)NCc2ccccc2)[n+](=O)c2cc(F)ccc2n1[O-] | 90.1% | 103% | 117% | 94.8% | 109% | 64.3% | 90.9% | 109% | 101% | 123% | 99.8% | 214% | 114% | 111% | 33.1% | 111% | 88.4% | 103% | 99.5% |
| C#CCC1(c2ccc(F)c(F)c2)NS(=O)(=O)c2ccccc21 (centres undefined) | 98.1% | 103% | 90.5% | 86.2% | 108% | 106% | 65.5% | 76.9% | 101% | 110% | 107% | 89.4% | 93.7% | 109% | 114% | 102% | 105% | 104% | 107% |
| COc1cc2c(cc1OCCCCn1c(-c3cc(=O)c4ccccc4o3)nc3ccccc31)N=C[C@@H]1CCCN1C2=O | 101% | 101% | 108% | 105% | 112% | 66.5% | 66.7% | 90.5% | 108% | 104% | 118% | 72.3% | 109% | 87.7% | 51.3% | 107% | 113% | 118% | 105% |
| Cc1ccc2c(c1)C(C)Cc1c(N(C)C)ncnc1N2C (centres undefined) | 50.5% | 81.8% | 81.2% | 36.4% | 15.5% | 52.4% | 4.76% (active) | 49.3% | 34.8% | 32.4% | 68.7% | 12.8% | 53.2% | 56.3% | 40.1% | 47.3% | 6.52% (active) | 28.3% | 24.7% |
| CCNc1nc(N2CC(=O)Nc3cc(OC)ccc32)c2ccccc2n1 | 3.23% (active) | 50.3% | 36.6% | 25.5% | -5.18% (active) | -2.59% (active) | -8.1% (active) | 20.4% | 12% | -48.4% (active) | -1.09% (active) | 6.9% (active) | 51% | 12.7% | 33.7% | 14.8% | -5.23% (active) | -4.78% (active) | 7.3% (active) |
| Cc1cc2c(C(C)C)c(O)c(O)c(C=NCCCCCCC(=O)O)c2c(O)c1-c1c(C)cc2c(C(C)C)c(O)c(O)c(C=NCCCCCCC(=O)O)c2c1O | 21.8% | 74.7% | 38.9% | 39.3% | 13.1% | 13.8% | 9.55% (active) | 30.7% | 38.2% | 14.6% | 51.3% | 12.6% | 62.8% | 39.2% | 34.2% | 36.2% | 11.9% | 23.1% | 37% |
| N#CC1=C(N)n2nc(-c3ccncc3)nc2NC1c1cccc2ccccc12 (centres undefined) | 90.4% | 78.3% | 106% | 88.2% | 100% | 40.4% | 75.2% | 92.4% | 88% | 106% | 93.3% | 80.9% | 82% | 77.6% | 87.4% | 94.5% | 90.5% | 88.2% | 90.1% |
